Hit rate of the full screen: of about 400,000 compounds, about 2,100 (0.53%) were called active. Another 14% or so got no clear call; they are omitted. The rule behind the calls is not given here. The entries come from a sample that favours actives as a whole.

This assay deals with Ataxin-2 (Homo sapiens) (UniProt Q99700). Briefly: qHTS for Inhibitors of ATXN expression. It counts as functional. (In qHTS, concentration-response curves come from the screen itself.)
Ataxin-2 (Homo sapiens), sequence (Q99700 whole entry): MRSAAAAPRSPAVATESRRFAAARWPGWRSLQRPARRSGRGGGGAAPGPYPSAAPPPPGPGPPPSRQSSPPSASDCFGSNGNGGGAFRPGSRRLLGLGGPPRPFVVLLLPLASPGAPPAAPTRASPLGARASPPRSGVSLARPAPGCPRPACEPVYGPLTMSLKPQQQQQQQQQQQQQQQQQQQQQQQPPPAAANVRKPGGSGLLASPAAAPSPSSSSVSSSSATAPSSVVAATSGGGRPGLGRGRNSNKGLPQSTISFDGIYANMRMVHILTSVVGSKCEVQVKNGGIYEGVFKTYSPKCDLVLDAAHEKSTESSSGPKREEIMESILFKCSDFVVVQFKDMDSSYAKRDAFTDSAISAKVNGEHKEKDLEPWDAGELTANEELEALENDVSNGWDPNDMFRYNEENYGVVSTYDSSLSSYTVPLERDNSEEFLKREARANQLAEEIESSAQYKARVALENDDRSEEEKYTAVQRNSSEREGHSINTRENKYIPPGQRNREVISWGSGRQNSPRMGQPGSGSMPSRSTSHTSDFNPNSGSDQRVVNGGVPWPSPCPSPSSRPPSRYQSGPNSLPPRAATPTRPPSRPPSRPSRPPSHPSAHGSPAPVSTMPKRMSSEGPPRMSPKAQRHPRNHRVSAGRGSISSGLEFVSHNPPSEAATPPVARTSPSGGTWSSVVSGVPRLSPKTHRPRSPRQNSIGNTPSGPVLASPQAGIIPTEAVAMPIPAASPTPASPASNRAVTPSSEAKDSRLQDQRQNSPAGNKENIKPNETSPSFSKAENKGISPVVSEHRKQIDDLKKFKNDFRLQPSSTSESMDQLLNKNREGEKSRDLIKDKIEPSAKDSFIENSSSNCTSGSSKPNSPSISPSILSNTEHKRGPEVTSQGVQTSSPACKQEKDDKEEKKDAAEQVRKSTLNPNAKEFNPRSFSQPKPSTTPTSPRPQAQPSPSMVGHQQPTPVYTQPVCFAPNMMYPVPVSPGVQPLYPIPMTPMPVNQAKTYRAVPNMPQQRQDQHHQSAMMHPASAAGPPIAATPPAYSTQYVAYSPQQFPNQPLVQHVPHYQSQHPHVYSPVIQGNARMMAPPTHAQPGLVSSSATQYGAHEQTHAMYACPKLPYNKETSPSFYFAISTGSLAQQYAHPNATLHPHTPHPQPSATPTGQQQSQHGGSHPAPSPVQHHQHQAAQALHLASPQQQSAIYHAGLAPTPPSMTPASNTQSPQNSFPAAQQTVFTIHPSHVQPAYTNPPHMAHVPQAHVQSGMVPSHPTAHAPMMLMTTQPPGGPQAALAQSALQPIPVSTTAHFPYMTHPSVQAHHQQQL
Regarding `COc1ccc(CCN(C)C(=O)c2cc(=O)c3ccccc3o2)cc1OC`, the Potency entry is “inactive”. In the case of `CCOC(=O)Nc1ccc2c3c(cccc13)-c1ccccc1-2`, the Potency result is “inactive”. For `Cc1noc(C)c1COc1ccc(C(=O)NCCc2ccc(S(N)(=O)=O)cc2)cc1`, the Potency entry was “inactive”. Then `Cc1c(C#N)c(NC(=O)CCl)n(Cc2cccs2)c1C`, with 11.2 µM (active); and `O=C/C(=C\Nc1ccc(S(=O)(=O)CCO)cc1)c1nc2cc(Cl)ccc2o1`, with “inactive”. Turning to `CC(NC(=O)c1cc2c(=O)n3ccccc3nc2n(CC2CCCO2)c1=N)c1ccccc1` (stereo not drawn), the Potency result is “inactive”.

Turning to `CC(C)=CCc1c(O)c(CC=C(C)C)c2occ(-c3ccc(O)cc3)c(=O)c2c1O`, the Potency was 39.8 µM (active). On to `CCOc1cccc(NC(=O)c2sc3nc(-c4ccc(F)cc4)ccc3c2N)c1`, for which the Potency entry is “inactive”. Take `O=C(c1ccc(Cl)cc1)n1cnc2ccccc21`: the Potency result was “inactive”. On to `COc1ccc(N2C(c3ccsc3)=Cc3cc4c(cc3C2c2c[nH]c3ccccc23)OCO4)cc1` (stereo not drawn), for which the Potency was 28.2 µM (active). As to `Cc1ccc(Nc2nc(-c3sc(C)nc3C)cs2)cc1`, the Potency entry was “inactive”. As for `NC(COCc1ccccc1)c1csc(NC(=O)Nc2cccc(Cl)c2)n1` (stereo not drawn), the Potency is 25.1 µM (active). With `CCOc1ccc(Cl)cc1/C=N/NC(N)=O`, the Potency result was “inactive”. Turning to `Cc1cccc(N(C(=O)c2nsc(Cl)c2Cl)C(C(=O)NC2CCCC2)c2ccc(O)cc2)c1C` (stereo not drawn), the Potency is 17.8 µM (active). Under `CCOc1ccc(-c2cnc3cccnn23)cc1` stands “inactive”. Consider `Cc1ccc(CN2CCC(CNC(=O)Nc3ccc(Cl)cc3)C2)cc1` (stereo not drawn), for which the Potency is 39.8 µM (active). As to `O=S(=O)(O)c1cccc(N=Nc2c(O)ccc3ccccc23)c1`, the Potency was 39.8 µM (active). Under `Cc1cccc(OCc2n(C)c3ccccc3[n+]2CC(=O)OC2CC(C)CCC2C(C)C)c1` (stereo not drawn) stands 35.5 µM (active). Take `OC[C@@H]1[C@@H](c2ccccc2)C(c2ccc(F)cc2)=NN1c1ccccc1`: the Potency result is “inactive”. Turning to `CN(Cc1ccccc1)C(=O)c1ccc(S(=O)(=O)N(C)c2ccccc2)cc1`, the Potency result is “inactive”. For `Cc1ccccc1CS(=O)(=O)c1nnc([C@H](Cc2ccccc2)NC(=O)OC(C)(C)C)o1`, the Potency was 35.5 µM (active).

For the molecule `C=CCc1cc(/C=C2\C(=N)N3N=C(CC(=O)N4CCOCC4)SC3=NC2=O)cc(OC)c1O`, the Potency result was “inactive”.

For the molecule `Cc1nn(C)c(C)c1N1C(=O)c2cccc3c(N)ccc(c23)C1=O`, the Potency result was “inactive”. Consider `COc1cc(N=Nc2cccc(S(N)(=O)=O)c2)c2ccccc2c1N`, for which the Potency was 35.5 µM (active). Take `O=C(Nc1cc[n+](-c2nc3ccccc3nc2[N-]S(=O)(=O)c2ccc(Cl)cc2)cc1)c1cccs1`: the Potency result was “inactive”. `Cc1ccsc1C(=O)Nc1ccc(O)c(-c2nc3ccccc3s2)c1`: the Potency entry is “inactive”. Under `O=c1[nH]c(=O)n(-c2cc(Br)c(O)c(Br)c2)cc1Br` stands “inactive”; under `O=C(Nc1ccccc1)Nc1cccc2nsnc12`, “inactive”. As to `CC(C)(C)c1ccc(-n2nc(C#N)c(Cl)cc2=O)cc1`, the Potency was 15.8 µM (active).

Take `NS(=O)(=O)c1ccc(S(=O)(=O)c2ccccc2)nc1`: the Potency result is “inactive”.

Consider `CCCc1cc(CNC(=O)C2CCC(=O)N(CCc3cccc(F)c3)C2)on1` (stereo not drawn), for which the Potency is 35.5 µM (active).

For `FC(F)(F)c1nnc(-c2ccccc2)nc1Sc1ccc(Cl)cc1`, the Potency is 35.5 µM (active). For the molecule `C/C(=N\NC(=O)c1ccc(CN2CCOCC2)cc1)c1ccc([N+](=O)[O-])cc1`, the Potency entry is “inactive”. Take `Cc1cccc(C(=O)/N=c2/c(C#N)cc3c(=O)n4cccc(C)c4nc3n2Cc2ccco2)c1`: the Potency result is “inactive”. Under `COc1cccc(C=C(C(C)=O)C(=O)c2ccccc2)c1` stands 31.6 µM (active); under `COc1cccc2cc(C(=O)NCc3ccc(Cl)cc3)c(=O)oc12`, “inactive”; under `Cc1ccc(C#N)c(SCC(=O)Nc2nccs2)n1`, “inactive”. Under `COc1cc(/C=C2\C(=N)N3N=CSC3=NC2=O)cc(Br)c1OC(=O)c1ccco1` stands “inactive”; under `CC(C)=CCC/C(C)=C/CNC(=O)C[C@H]1C[C@H](C(=O)N2CCOCC2)[C@@]2(CCC3CCCC3)c3[nH]c4cc(CCC(=O)N(C)C)ccc4c3CCN2C1=O`, 35.5 µM (active); under `CCOC(=O)C1(C)C(=O)CC2c3nc4ccccc4cc3CN2C1=O` (stereo not drawn), “inactive”. As to `CCC(C(=O)NCc1cccc(C)c1)n1nc(C)c2c(C)n(-c3ccccc3)nc2c1=O` (stereo not drawn), the Potency result was “inactive”. Then `CN(C)/C=N/c1nc2nccc(-c3cccs3)n2n1`, with “inactive”. Regarding `COc1ccc(C2C=C(c3ccccc3)Nc3nc(NS(=O)(=O)c4ccc(Cl)cc4)nn32)cc1` (stereo not drawn), the Potency entry is “inactive”. Turning to `Cc1ccc(-c2cc(C(=O)Nc3ccccn3)c3ccccc3n2)o1`, the Potency entry was “inactive”. Then `O=C(CCCCCn1c(=S)[nH]c2ccc(N3CCOCC3)cc2c1=O)NCc1cccc(Cl)c1`, with “inactive”; and `COc1ccc(-c2oc3ccccc3c(=O)c2OC(C)=O)cc1`, with “inactive”; and `FC(F)(F)c1cc(CCN2CCNC[C@@H]2Cc2ccccc2)cc(C(F)(F)F)c1`, with 25.1 µM (active). Turning to `CCN1C(=O)c2cccc3c(S(=O)(=O)N4CCC(C)CC4)ccc1c23`, the Potency entry is “inactive”.

With `COc1cc2c(cc1OC)CN(Cc1cc(=O)oc3c(C)c(C)ccc13)CC2`, the Potency entry is “inactive”.

For `CCOC(=O)C1=NN(C(=O)c2ccc(OC)cc2)C(O)(c2ccc(Cl)cc2)C1` (stereo not drawn), the Potency result was “inactive”. Then `COCCNC(=O)/C(C#N)=C/c1c(N2CCN(C)CC2)nc2ccccn2c1=O`, with “inactive”; and `COc1ccc(C)c2sc(N(CCCN(C)C)C(=O)c3ccc(S(=O)(=O)N4CCc5ccccc5C4)cc3)nc12`, with 22.4 µM (active); and `Cc1ccc(Sc2ccc(NC(=O)CCl)cc2)c(C)c1`, with 39.8 µM (active). As to `NC(=O)C1CCN(CC(=O)Nc2ccccc2Sc2ccc(Cl)cc2)CC1`, the Potency entry was “inactive”. Take `COCCCn1c(=N)c(C(=O)NC2CCCCC2)cc2c(=O)n3ccccc3nc21`: the Potency entry was “inactive”.

For `O=C(CN1C(=O)/C(=C\c2ccccc2Cl)Oc2ccccc21)NCc1cccnc1`, the Potency result was “inactive”. Turning to `CCOC(=O)c1c(-c2ccc(Cl)cc2)csc1NC(=O)CNCc1ccco1`, the Potency result was “inactive”. For the molecule `COc1ccc(/C=C/C(=O)Nc2ccc(Cl)c(Cl)c2)cc1OC`, the Potency is 31.6 µM (active).

As to `COC(=O)C1=C(C)N(c2ccc(OC)cc2)C(C)=C(C(=O)OC)C1c1ccccc1`, the Potency entry was “inactive”. Then `CN(C)CCn1cnc2c(c1=N)C(c1ccccc1)c1ccc3ccccc3c1O2` (stereo not drawn), with 28.2 µM (active); and `COC(=O)C1=CN(C2CC2)C=C(C(=O)OC)C1c1ccc(C(=O)OC)cc1`, with “inactive”; and `O=C(CCSc1ccc(Cl)cc1)Nc1cccnc1`, with “inactive”.

For the molecule `CC(OC(=O)C1COc2ccccc2O1)C(=O)c1ccccc1` (stereo not drawn), the Potency entry was “inactive”. Then `CC1=C(C)C(=O)N(C(C)CCc2ccccc2)C1=O` (stereo not drawn), with “inactive”; and `CC(=O)Nc1cc2ccc(OC(C)=O)cc2oc1=O`, with “inactive”. Take `Cc1cc2c(NC(=O)CC(C)(C)CC(=O)O)cccc2nn1`: the Potency entry is “inactive”.

For the molecule `COc1cccc(CNc2nc[nH]n2)c1OCc1ccccc1F`, the Potency entry was “inactive”. Then `O=c1c2ccccc2oc2cc(NCCCN3CCOCC3)ccc12`, with “inactive”; and `Nc1nc(-c2ccccc2)c(N=Nc2ccccc2Cl)s1`, with 31.6 µM (active); and `O=C1C=C(c2c(O)ccc3ccccc23)c2ccccc2C1=O`, with 35.5 µM (active).

As for `CCCCN(C(=O)C1CCC(CNS(=O)(=O)c2cccc3nsnc23)CC1)c1ccccc1` (stereo not drawn), the Potency was 39.8 µM (active). Take `COc1ccc(NC(=O)CSCC(=O)NCCc2ccccn2)cc1`: the Potency result was “inactive”.

Turning to `Cc1ccc2c(N)c(C(=O)c3ccccc3)sc2n1`, the Potency entry is “inactive”.

`Cn1c(N)c(C(=O)COC(=O)CCOc2ccc(C(C)(C)C)cc2)c(=O)n(C)c1=O`: the Potency result is “inactive”. Consider `CCC(=O)Oc1ccc2c(c1)OC1(OC(C)=O)OC(C)CC1=C2C` (stereo not drawn), for which the Potency entry is “inactive”. For the molecule `Cc1cc(/C=C2/C(=N)N3C(=NC2=O)SN=C3S(C)(=O)=O)c(C)n1-c1ccccc1`, the Potency entry is “inactive”. Turning to `COC(=O)N/N=C/c1cccc(OC(=O)c2ccc3c(c2)OCO3)c1`, the Potency entry was “inactive”. Regarding `Cc1c2c(=O)n(-c3nc4ccccc4s3)nc-2cc(O)n1Cc1ccccc1`, the Potency result was “inactive”.

As for `Cc1cn(-c2cc(C(=O)Nc3ccc(C)c(NC(=O)C(=O)c4c[nH]c5ccccc45)c3)cc(C(F)(F)F)c2)cn1`, the Potency was 20 µM (active). Then `COc1ccc(CCNC(=O)c2c(C)nn(-c3ccc(F)cc3)c2-n2cccc2)c(OC)c1OC`, with 35.5 µM (active). Then `NC(=O)C[n+]1cccc(C(=O)Nc2ccccc2)c1`, with “inactive”. Take `NS(=O)(=O)c1ccc(CCNS(=O)(=O)c2ccc(Cl)s2)cc1`: the Potency result is “inactive”.

`Cc1cccn2c(=O)c3cc(C(N)=S)c(=N)n(CCCOC(C)C)c3nc12`: the Potency result was “inactive”. For `COC(=O)C1=C(C)N(Cc2ccccc2)C(NCc2ccc(OC)cc2)=N[C@H]1c1cccc(F)c1`, the Potency is 35.5 µM (active). In the case of `O=C(COC(=O)c1cnc(Cl)c(Cl)c1)c1ccc(F)cc1`, the Potency result is “inactive”. Turning to `COc1ccc(C2NS(=O)(=O)N=C2N)cc1` (stereo not drawn), the Potency result was “inactive”. Turning to `CCCCNC(=O)c1cc2c(=O)n3cccc(C)c3nc2n(Cc2ccccc2)c1=N`, the Potency result is “inactive”. On to `Cc1ccc(OCCSc2nc3ccccc3n2CC(=O)N2CCCCC2)c(C)c1`, for which the Potency is 35.5 µM (active). `Cc1cc2nc(/C=C/c3nc4cc(C)c(C)cc4[nH]3)[nH]c2cc1C`: the Potency result was “inactive”. As for `C=CC[C@H](CC(=O)N[C@H](CO)Cc1ccccc1)C(=O)N[C@@H](COC(=O)[C@@H](CC=C)CC(=O)OC(C)(C)C)Cc1c[nH]c2ccccc12`, the Potency was 25.1 µM (active). As to `COc1ccc(CN(C)C(C)C(=O)N(C)CC(=O)Nc2ccc(C)cc2)cc1F` (stereo not drawn), the Potency result was “inactive”. Under `COC(=O)[C@@H]1C[C@]2(OC(=O)c3ccccc3)C=CC(=O)C[C@@H]2N1C(=O)OCc1ccccc1` stands 25.1 µM (active); under `C/C(=N\NC(=O)c1ccc(C(=O)N/N=C(\C)c2ccco2)o1)c1ccco1`, “inactive”.

In the case of `CN(C)c1ccccc1-c1cc(NC=O)c2ncc(-c3cccc(C(F)(F)F)c3)n2c1`, the Potency entry was “inactive”. On to `CCN(CC)c1ccc(/C=N/NC(=O)c2nnn(-c3nonc3N)c2-c2ccc(C)cc2)cc1`, for which the Potency result was “inactive”. Then `COc1ccc(-c2cc(C(=O)Oc3ccccc3)c3cc(C)ccc3n2)cc1`, with 35.5 µM (active); and `Cc1cccc(NC(=O)C(C)Oc2ccc(C)nc2[N+](=O)[O-])c1` (stereo not drawn), with “inactive”. `CCN(CC)CCNC(=O)c1cc2c(-c3ccc(Cl)cc3)nn(C)c2s1`: the Potency was 22.4 µM (active). In the case of `COc1ccc(Cl)cc1NC(=O)N1CCN(c2ccccc2OC)CC1`, the Potency result is “inactive”. Then `CCOC(=O)c1ccc(Nc2cnc3ccccc3n2)cc1`, with “inactive”; and `O=[N+]([O-])c1ccc(C2NS(=O)(=O)N=C3CCCCCN32)cc1` (stereo not drawn), with “inactive”; and `CCCC(O)(CCC)C(=O)NN(C(=O)CCl)c1cccc(C)c1`, with 21.2 µM (active). Turning to `Cc1c(C(=O)c2cccc([N+](=O)[O-])c2)c2ccccn2c1CCC#N`, the Potency result was “inactive”.

(Values after ChEMBL document CHEMBL1201862, “PubChem BioAssay data set” (2004).)
